According to ChEMBL document CHEMBL1857833, “Screening and optimization of specific chemical series against human African Trypanosomiasis (HAT)”:
The campaign covered roughly 4,400 compounds. About 390 (8.9%) showed an effect of 50% or more. The full list was thinned out, with strong results kept by preference.

What follows are compounds tested on Trypanosoma brucei (assay: DNDI: Inhibition of Human African Trypanosomiasis, SBRI 427, in vitro at 2 ug.mL-1).
Assay type: functional
For `CC(C)CN/C(=N\O)c1ccnc(Oc2ccc(Cl)cc2)c1`, the “% inhibition” value was 25%.
`Cc1ccc(/C(=N/O)N2CCN(c3ccc(F)cc3)CC2)c(OCc2ccccc2F)n1` was tested, and the “% inhibition” value was 7%.
In the case of `CN1CCC(N(C)Cc2coc(-c3cccc4ccccc34)n2)CC1`, the “% inhibition” value is reported as 69%.
With `CCc1ccc(Oc2ccc(/C(=N/O)NC3CCCC3)cn2)cc1` the “% inhibition” value was 78%.
With `O/N=C(\NCc1cc(F)ccc1F)c1ccc(Oc2cccc3cccnc23)nc1` the “% inhibition” value was 4%.
In the case of `COc1cccc(CN/C(=N\O)c2ccc(C)nc2Oc2cc(Cl)ccc2Cl)c1`, the “% inhibition” value is reported as -48%.
With `COc1ccc(CN/C(=N\O)c2ccc(C)nc2OCc2ccccc2F)cc1` the “% inhibition” value was -1%.
For `Brc1ccccc1-c1nc(CNC2CCCCCCCCCCC2)co1`, the “% inhibition” value was 59%.
In the case of `CC(C)c1ccc(Oc2ncccc2/C(=N/O)NCc2ccco2)cc1`, the “% inhibition” value is reported as 96%.
With `COc1ccccc1CN/C(=N\O)c1ccc(C)nc1OC1CCC1` the “% inhibition” value was 6%.
For `CCOc1cccc(-c2nc(CNCCN3CCOCC3)co2)c1`, the “% inhibition” value was -2%.
In the case of `CCOc1ccc(Oc2cc(/C(=N/O)NCc3ccc(OC)cc3)ccn2)cc1`, the “% inhibition” value is reported as -4%.
`COc1ccc(N(C)Cc2coc(-c3ccc(F)cc3)n2)cc1` was tested, and the “% inhibition” value was -2%.
With `C=CCc1ccc(Oc2cc(/C(=N/O)NCc3ccc(OC)cc3)ccn2)c(OC)c1` the “% inhibition” value was 88%.
With `c1ccc2c(-c3nc(CNCc4ccncc4)co3)cccc2c1` the “% inhibition” value was 6%.
With `CCC(C)(C)N/C(=N\O)c1ccc(C)nc1Oc1cc(Cl)ccc1Cl` the “% inhibition” value was 63%.
In the case of `CCOc1ccc(-c2nc(CN3CCC(N4CCCCC4)CC3)co2)cc1`, the “% inhibition” value is reported as 9%.
For `CCOc1ccccc1Oc1ncccc1/C(=N/O)n1cnc(C)c1`, the “% inhibition” value was 16%.
In the case of `Oc1ccc(-c2nc(CNC3CCCCCCCCCCC3)co2)cc1`, the “% inhibition” value is reported as 60%.
With `Cc1ccc(/C(=N/O)N2CCSCC2)c(Oc2ccc3ccccc3c2)n1` the “% inhibition” value was 12%.
For `O/N=C(\Nc1ccccc1)c1ccc(Oc2cccc3c2CCCC3)nc1`, the “% inhibition” value was 22%.
In the case of `Cc1cc(C)cc(Oc2ccc(/C(=N/O)NCC(C)(C)C)cn2)c1`, the “% inhibition” value is reported as 98%.
For `COc1ccc(CN/C(=N\O)c2cccnc2Oc2ccccc2OC(C)C)cc1`, the “% inhibition” value was -18%.
For `Cc1ccc(/C(=N/O)NCc2ccccc2)c(Oc2cccc(F)c2)n1`, the “% inhibition” value was 13%.
In the case of `CC1CC(N/C(=N\O)c2cccnc2Oc2cc(Cl)ccc2Cl)CC(C)(C)C1` (stereo not given), the “% inhibition” value is reported as 99%.
With `Cc1ccc(/C(=N/O)NC2CCc3ccccc32)c(Oc2c(F)c(F)cc(F)c2F)n1` (stereo not given) the “% inhibition” value was 7%.
`CCOc1ccccc1-c1nc(CN2CCN(C(c3ccccc3)c3ccccc3)CC2)co1` was tested, and the “% inhibition” value was 5%.
`Cc1ccc(Oc2ncccc2/C(=N/O)N2CC(C)CC(C)C2)c2c1CCC2` (stereo not given) was tested, and the “% inhibition” value was 6%.
For `CCOc1ccc(-c2nc(CNC3CCN(Cc4ccccc4)C3)co2)cc1` (stereo not given), the “% inhibition” value was 6%.
For `COCCN(CCOC)Cc1coc(-c2cccc(C)c2)n1`, the “% inhibition” value was 13%.
`O=c1c(Cl)cn(Cc2coc(-c3ccc(C(F)(F)F)cc3)n2)cc1Cl` was tested, and the “% inhibition” value was -5%.
With `Cc1cccc(Oc2nc(C)ccc2/C(=N/O)N2CCSCC2)c1` the “% inhibition” value was 1%.
With `CN(CCc1ccccc1)Cc1coc(-c2ccccc2Cl)n1` the “% inhibition” value was 17%.
In the case of `C=C(C)CN(CC)Cc1coc(-c2cccc3ccccc23)n1`, the “% inhibition” value is reported as -7%.
In the case of `Cc1ccc(/C(=N/O)N2CCCCCC2)c(OCc2ccccn2)n1`, the “% inhibition” value is reported as 28%.
`CCN(CC)CCN(CC)Cc1coc(-c2ccc(OC)cc2)n1` was tested, and the “% inhibition” value was 14%.
With `COc1ccc(Oc2ncccc2/C(=N/O)N2CCN(C3CCCC3)CC2)cc1` the “% inhibition” value was -12%.
In the case of `COc1cc2c(cc1OC)C(C(C)C)N(Cc1coc(-c3ccc(F)cc3)n1)CC2` (stereo not given), the “% inhibition” value is reported as 5%.
In the case of `Cc1cccc(-c2nc(CNCC(F)(F)F)co2)c1`, the “% inhibition” value is reported as -2%.
For `COc1ccc(Oc2ncccc2/C(=N/O)NCC(C)C)cc1`, the “% inhibition” value was -7%.
For `N#CCCN(Cc1coc(-c2ccc(C(F)(F)F)cc2)n1)CC1CCCO1` (stereo not given), the “% inhibition” value was -3%.
`Cc1ccccc1-c1nc(CN2CCC(N3CCCCC3)CC2)co1` was tested, and the “% inhibition” value was 14%.
For `Cc1ccc(Oc2ccc(/C(=N/O)NC3CC3)cn2)c(C)c1`, the “% inhibition” value was 26%.
For `N/C(=N\O)c1cccnc1OCc1ccccc1`, the “% inhibition” value was 9%.
With `Cc1ccc(CNCc2coc(-c3ccccc3Br)n2)o1` the “% inhibition” value was 3%.
With `CC(C)(C)COc1ncccc1/C(=N/O)N1CCCC1` the “% inhibition” value was 0%.
`Cc1ccc(/C(=N/O)NC2CC2)c(Oc2ccc(Cl)cc2)n1` was tested, and the “% inhibition” value was 9%.
For `CC(C)COc1ncccc1/C(=N/O)Nc1ccccc1`, the “% inhibition” value was 5%.
With `Cc1cc(N)nn1Cc1coc(-c2ccc(F)cc2)n1` the “% inhibition” value was 12%.
In the case of `Cn1nc(C(C)(C)C)cc1NCc1coc(-c2ccc(C(C)(C)C)cc2)n1`, the “% inhibition” value is reported as -5%.
`Cc1ccc(/C(=N/O)NC2CCc3ccccc32)c(Oc2ccc(F)c(Cl)c2)n1` (stereo not given) was tested, and the “% inhibition” value was -22%.
`Cc1ccc(/C(=N/O)N(C)Cc2cccnc2)c(OCc2ccccc2F)n1` was tested, and the “% inhibition” value was 0%.
In the case of `CCC(CC)N/C(=N\O)c1ccc(Oc2ccc(C)cc2C)nc1`, the “% inhibition” value is reported as 26%.
With `CC1CCCCN1CCCNCc1coc(-c2ccccc2Br)n1` (stereo not given) the “% inhibition” value was 20%.
For `CCOc1ccccc1-c1nc(Cn2cc(C)nc2C)co1`, the “% inhibition” value was 7%.
In the case of `CC(C)COc1ncccc1/C(=N/O)NC1CCC(C)CC1` (stereo not given), the “% inhibition” value is reported as 83%.
`CCc1ccc(Oc2ncccc2/C(=N/O)NCCN(C)C)cc1` was tested, and the “% inhibition” value was 5%.
In the case of `O/N=C(\NCc1ccccc1F)c1cccnc1Oc1ccc(F)cc1`, the “% inhibition” value is reported as 51%.
In the case of `Cc1ccc(Oc2ncccc2/C(=N/O)NCc2c(F)cccc2F)cc1`, the “% inhibition” value is reported as 98%.
`O/N=C(\NC1CCC1)c1ccc(Oc2ccc3ccccc3c2)nc1` was tested, and the “% inhibition” value was 96%.
With `COc1ccccc1Oc1ncccc1/C(=N/O)N1C(C)CCCC1C` (stereo not given) the “% inhibition” value was 9%.
`COc1ccc(Oc2ncccc2/C(=N/O)N(C)Cc2ccco2)cc1` was tested, and the “% inhibition” value was -11%.
`O/N=C(\NC1CCCC1)c1ccnc(Oc2ccc(F)c(Cl)c2)c1` was tested, and the “% inhibition” value was 96%.
For `Cc1ccc(/C(=N/O)NC2CCCC2)c(Oc2cccc(C(C)C)c2)n1`, the “% inhibition” value was 3%.
`CC1CCN(/C(=N\O)c2ccc(Oc3ccc(Cl)cc3)nc2)CC1` was tested, and the “% inhibition” value was 26%.
For `Clc1ccc(-c2nc(CNCCCn3ccnc3)co2)c(Cl)c1`, the “% inhibition” value was 86%.
For `CCN(CC)c1cccc(Oc2ncccc2/C(=N/O)N2CCCC2)c1`, the “% inhibition” value was -7%.
`O/N=C(/c1ccc(Oc2cccc3c2CCCC3)nc1)N1CCCCC1` was tested, and the “% inhibition” value was 31%.
With `c1cncc(CN(Cc2cccnc2)Cc2coc(-c3cccc4ccccc34)n2)c1` the “% inhibition” value was 47%.
`Cc1cccc(-c2nc(CNC(C)c3cccc4ccccc34)co2)c1` (stereo not given) was tested, and the “% inhibition” value was 14%.
For `O/N=C(\NCc1ccncc1)c1ccnc(Oc2ccc(F)c(F)c2)c1`, the “% inhibition” value was 8%.
`Cc1ccc(/C(=N/O)NCCN2CCOCC2)c(OCc2ccccn2)n1` was tested, and the “% inhibition” value was 4%.
With `COC(=O)C1CCN(/C(=N\O)c2cccnc2Oc2ccccc2OC(C)C)CC1` the “% inhibition” value was -2%.
In the case of `COCCN(Cc1coc(-c2cccc3ccccc23)n1)C(C)C`, the “% inhibition” value is reported as 6%.
For `COc1ccc(CN/C(=N\O)c2cccnc2Oc2ccc3c(c2)CCCC3)cc1`, the “% inhibition” value was 8%.
For `COc1ccc(Oc2ncccc2/C(=N/O)NCC2CCCO2)cc1` (stereo not given), the “% inhibition” value was -15%.
`CCOc1ccc(-c2nc(CNCc3cccc(OC)c3OC)co2)cc1` was tested, and the “% inhibition” value was 3%.
In the case of `Cc1ccc(Oc2nc(C)ccc2/C(=N/O)NCc2c(F)cccc2F)cc1`, the “% inhibition” value is reported as 13%.
`Cc1cc(C)cc(Oc2ccc(/C(=N/O)NCC(C)C)cn2)c1` was tested, and the “% inhibition” value was 90%.
In the case of `Cc1ccc2cccc(Oc3cc(/C(N)=N/O)ccn3)c2n1`, the “% inhibition” value is reported as 7%.
In the case of `CN(CCCNCc1coc(-c2ccc(C(F)(F)F)cc2)n1)c1ccccc1`, the “% inhibition” value is reported as -7%.
`Brc1ccccc1-c1nc(CNC2CCN(Cc3ccccc3)C2)co1` (stereo not given) was tested, and the “% inhibition” value was -6%.
`COc1cc(-c2nc(CN3CCN(C)CC3)co2)cc(OC)c1OC` was tested, and the “% inhibition” value was -2%.
In the case of `Cc1ccc(Oc2cc(/C(=N/O)NCC3CC3)ccn2)c2c1CCC2`, the “% inhibition” value is reported as 40%.
For `COc1ccccc1CN/C(=N\O)c1ccc(C)nc1Oc1ccc(C)cc1C`, the “% inhibition” value was 40%.
With `COCCN(/C(=N\O)c1ccc(Oc2ccc(C)cc2C)nc1)C(C)C` the “% inhibition” value was 5%.
In the case of `O/N=C(\Nc1ccccc1)c1cccnc1Oc1ccccc1F`, the “% inhibition” value is reported as 2%.
In the case of `Clc1ccc(-c2nc(Cn3cnc(-c4ccccc4)c3)co2)c(Cl)c1`, the “% inhibition” value is reported as 7%.
For `Cc1ccc(Oc2nc(C)ccc2/C(=N/O)N2CCN(c3ccccc3)CC2)c(C)c1`, the “% inhibition” value was 15%.
In the case of `CCC(CC)N/C(=N\O)c1cccnc1OCc1ccccc1`, the “% inhibition” value is reported as 94%.
With `Cc1cccc(-c2nc(CN3CCN(c4ccc(F)cc4)CC3)co2)c1` the “% inhibition” value was 18%.
For `Cc1ccc(/C(=N/O)N2C(C)CCCC2C)c(Oc2cccc(F)c2)n1` (stereo not given), the “% inhibition” value was 15%.
With `Cc1cccc(N2CCN(Cc3coc(-c4ccc(Br)cc4)n3)CC2C)c1` (stereo not given) the “% inhibition” value was 15%.
For `O/N=C(\NCC1CCCO1)c1ccc(Oc2ccc(Cl)cc2)nc1` (stereo not given), the “% inhibition” value was 47%.
With `COc1ccc(Oc2ncccc2/C(=N/O)n2ccnc2C)cc1` the “% inhibition” value was -2%.
`COc1ccc(Oc2cc(/C(=N/O)NCc3cc(F)cc(F)c3)ccn2)cc1` was tested, and the “% inhibition” value was 5%.
`CCCC(C)NCc1coc(-c2ccccc2Br)n1` (stereo not given) was tested, and the “% inhibition” value was -7%.
For `CC1CC(N/C(=N\O)c2cccnc2Oc2ccc(F)c(Cl)c2)CC(C)(C)C1` (stereo not given), the “% inhibition” value was 100%.
`Cc1ccc(/C(=N/O)N2CCCCC2)c(Oc2cccc(F)c2)n1` was tested, and the “% inhibition” value was 16%.
`CN1CCCC1CCNCc1coc(-c2cccs2)n1` (stereo not given) was tested, and the “% inhibition” value was -4%.
For `O/N=C(\NC1CCC1)c1ccnc(Oc2cc(Cl)ccc2Cl)c1`, the “% inhibition” value was 95%.
In the case of `CC(C)(C)COc1ncccc1/C(=N/O)NCC1CCCO1` (stereo not given), the “% inhibition” value is reported as 4%.
In the case of `CC(C)COc1ncccc1/C(=N/O)NC1CCc2ccccc21` (stereo not given), the “% inhibition” value is reported as -11%.
`O/N=C(\NCc1c(F)cccc1F)c1cccnc1OCc1ccccc1` was tested, and the “% inhibition” value was 23%.
For `CCN(CC)CCCNCc1coc(-c2cccc(C)c2)n1`, the “% inhibition” value was 95%.
For `Fc1cccc(-c2nc(CN3CCC4CCCCC4C3)co2)c1` (stereo not given), the “% inhibition” value was 0%.
`N/C(=N\O)c1cccnc1Oc1cccc(C(F)(F)F)c1` was tested, and the “% inhibition” value was 46%.
With `COc1ccc(Oc2ncccc2/C(=N/O)NC2CCC2)cc1` the “% inhibition” value was 98%.
In the case of `CCCCN(CC#N)Cc1coc(-c2ccc(C)cc2)n1`, the “% inhibition” value is reported as 7%.
In the case of `CC(C)(C)c1ccc(-c2nc(CNC3CCN(Cc4ccccc4)C3)co2)cc1` (stereo not given), the “% inhibition” value is reported as 55%.
